Each structure is given as a SMILES string. “And” between values parts separate entries of the source, which are not always exact repeats. Identical values can stand only once. The panel holds about 79,000 compounds, 15% with a hit somewhere; the sample as a whole holds those more often. A structure can be active in one record and inactive in another. The source made the active and inactive calls. Cut-off read from the data, not from the text of the source: active = growth inhibition above about 70%; inactive = the rest.

This experiment can be described thus: NCI Yeast Anticancer Drug Screen. Data for the mlh1 rad18 strain (AID 175). The conditions noted are these: S. cerevisiae mlh1 rad18 strain growth inhibition; at 50.0 µM; stronger effect = higher value. In outline: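 Test agents were incubated with a yeast strain of defined genotype (DNA damage repair defect). Inhibition of growth was derived by comparison with vehicle-exposed cultures.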
In the case of `COc1ccc2[nH]c3c(C)c4ccncc4c(C)c3c2c1`, the growth inhibition was 92.8% (active) and 99.4% (active). As to `CC(=O)OC1OC(CI)C(OC(C)=O)C(OC(C)=O)C1OC(C)=O` (stereo unspecified), the growth inhibition was 24.4% (inactive) and 9.3% (inactive).

Turning to `Cc1cc(NS(=O)(=O)c2ccc(N=Nc3cc(N=Nc4ccc(S(=O)(=O)Nc5cc(C)nc(C)n5)cc4)c4c(NC(=O)C(Cl)Cl)cccc4c3OC(=O)C(Cl)Cl)cc2)nc(C)n1` (tested in a mixture with another compound), the growth inhibition is -56.5% (inactive) and 81.5% (active). For `Oc1cc2c(cc1C(c1ccc3c(c1)OCO3)N1CCN(C(c3ccc4c(c3)OCO4)c3cc4c(cc3O)OCO4)CC1)OCO2` (stereo unspecified), the growth inhibition was 93.2% (active). For `O=[N+]([O-])c1ccc(N/N=C/CC(O)(C(F)(F)F)C(F)(F)F)c([N+](=O)[O-])c1` the value was 89.9% (active). `CCCc1cc(=O)oc2c3c(c4c(c12)OC(C)(C)CC4)O[C@@H](C)[C@H](C)[C@H]3O`: the growth inhibition is 8.05% (inactive) and 85.9% (active). As for `O=Cc1cc(Br)ccc1O`, the growth inhibition is 97% (active) and 99% (active). For `Nc1ncnc2c1ncn2CCCl`, the growth inhibition is 50.2% (inactive). The same measure for `CN(C)CCCN=c1c2ccccc2n(O)c2cccc([N+](=O)[O-])c12`: -31.7% (inactive); for `CCOc1ccc2ccccc2c1C(Cc1ccc(Cl)cc1)NCCO` (stereo unspecified): 98.5% (active); for `COc1ccc(Oc2ccccc2N)cc1`: 90.5% (active). In the case of `O=C1C(Cl)=C(Cl)C(Cl)(Cl)C(Cl)=C1Cl`, the growth inhibition was 98.1% (active) and 70.8% (active). On to `CCCCCCCCCCCC(=O)CN1CCOCC1`, for which the growth inhibition is 99.2% (active).

As for `CCC(C)(C)c1cc(O)c(C(C)(C)CC)cc1O`, the growth inhibition is 9.45% (inactive) and 91.8% (active). On to `Nc1ccccc1Oc1ccc(Cl)cc1Cl`, for which the growth inhibition was 92% (active). As to `O=C1Nc2ccccc2C1(O)C/C(=N/O)c1ccc2ccccc2c1` (stereo unspecified), the growth inhibition was 66.5% (inactive). Regarding `NNC(=O)c1ccc(NC(=O)CSc2nc3ccccc3s2)cc1`, the growth inhibition is 98.6% (active). For `C[C@H]1CC[C@H]([C@@H](C)[C@H]2[C@@H](O)C[C@H]3[C@@H]4CC[C@H]5C[C@@H](O)CC[C@]5(C)[C@H]4CC[C@]23C)NC1`, the growth inhibition was 84.5% (active) and 89.2% (active). The same measure for `CC(C)(c1ccc(O)cc1)c1ccc(O)cc1`: 76.6% (active) and 87.7% (active); for `O=C1/C(=C/c2ccc(Cl)cc2)CNC/C1=C\c1ccc(Cl)cc1`: 81.2% (active) and 79.2% (active). For `CCN(CC)c1ccc(/C=C/c2ccnc3ccccc23)cc1`, the growth inhibition was 98.3% (active) and 97.4% (active). For `Oc1ccc(/C=N/NC(=S)NN2CCOCC2)nc1`, the growth inhibition was 87.8% (active). Take `COc1ccc(-c2c(C#N)c(-c3ccc(C)cc3)n(NS(=O)(=O)c3ccccc3)c(=O)c2C#N)cc1`: the growth inhibition is 43% (inactive). On to `c1ccc(-c2[nH]c3ccccc3c2-c2ccccn2)cc1`, for which the growth inhibition is 98.8% (active). `Nc1cc2c(cc1Cl)[nH]c(=O)c1cc(Cl)ccc12`: the growth inhibition is 22.6% (inactive).

Regarding `C1=C(c2ccccc2)N(CCc2ccccc2)C(c2ccccc2)=CN1Cc1ccccc1`, the growth inhibition is 98.7% (active). For `COC(=O)c1nnn(-c2ccc(S(N)(=O)=O)cc2)c1N` the value was 64.9% (inactive); for `O=C1C(CN2CCOCC2)CCCC1CN1CCOCC1` (stereo unspecified), 26.8% (inactive) and 9.15% (inactive); for `c1ccc(-c2nc3ccccc3[nH]2)cc1`, -0.55% (inactive) and 43% (inactive). Turning to `O=Cc1cc([N+](=O)[O-])cc(CCl)c1O`, the growth inhibition was 27.9% (inactive).

Take `COC(=O)[C@]1(C)CCC[C@]2(C)c3ccc(C(C)C)cc3CC[C@@H]12`: the growth inhibition was 10.1% (inactive) and 99% (active).

Consider `CCOC(=O)c1ccc(NCc2ccc3ccccc3n2)cc1`, for which the growth inhibition was 74.3% (active). The same measure for `CCCCCCCCCCCCCCCC(=O)NCC[N+](C)(C)C`: 99.6% (active).

`OC(c1nc2ccccc2[nH]1)C(O)C(O)C(O)c1nc2ccccc2[nH]1` (stereo unspecified): the growth inhibition was 2.85% (inactive) and 22% (inactive). As for `O=[N+]([O-])c1ccc(N/N=C(/C=N/Nc2ccc([N+](=O)[O-])cc2)C(O)C(O)C(O)CO)cc1` (stereo unspecified), the growth inhibition was 98.2% (active) and 97.6% (active). Take `c1ccc2c(c1)CNc1ccccc1-2`: the growth inhibition was 92.1% (active).

Values taken from PubChem BioAssay (NCI).
